In PMC10726135, “HNF4α isoforms regulate the circadian balance between carbohydrate and lipid metabolism in the liver” one finds binding signal data, which are given here for 42 sequences.

The full ranking holds about 18,000 sequences; the median of “log2 normalized intensity” is about 0.36, and the highest 2% start at about 7.3. The sample holds the highest values, similar sequences and a random draw of the others, so the mix is not that of the screen.

This test concerns the target T1, HNF4alpha8 (COS-7 nuclear extract) (Homo sapiens, UniProt P41235-5 1-452).
T1 sequence: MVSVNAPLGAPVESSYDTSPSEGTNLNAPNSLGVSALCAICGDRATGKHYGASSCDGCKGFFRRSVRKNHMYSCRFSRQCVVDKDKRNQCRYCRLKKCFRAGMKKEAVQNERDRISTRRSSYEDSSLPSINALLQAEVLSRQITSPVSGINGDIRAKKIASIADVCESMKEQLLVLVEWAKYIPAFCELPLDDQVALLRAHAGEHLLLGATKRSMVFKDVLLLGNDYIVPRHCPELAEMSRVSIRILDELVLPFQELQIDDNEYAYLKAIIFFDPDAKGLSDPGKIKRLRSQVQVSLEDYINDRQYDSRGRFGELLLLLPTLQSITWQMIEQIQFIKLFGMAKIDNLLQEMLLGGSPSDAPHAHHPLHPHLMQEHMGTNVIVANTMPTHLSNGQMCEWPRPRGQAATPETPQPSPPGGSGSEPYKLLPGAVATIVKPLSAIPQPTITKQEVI
As to the kind of experiment: protein-binding microarray; COS-7 nuclear extract on double-stranded Agilent 4x180k PBM; binding buffer, salt, pH and temperature not given in the material; high values mean tight binding. Conditions: chain copies: 2; label: 3' end of strand 1 on the slide; dsDNA, one strand shown. In a few lines:
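Using CaPO4, COS-7 cells were transiently transfected with a human HNF4α isoform expression vector, and their nuclear extracts were applied to a custom Agilent SurePrint G3 4x180k double-stranded oligonucleotide array (~60 nt; ~44,000 test sequences in quadruplicate). Bound HNF4α was imaged at 2-µm resolution with an Agilent G2565CA scanner. Agilent software supplied the background-corrected, normalized gProcessedSignal that serves as the binding signal.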
On to “GTCCTTCCCAAGTCCTGCATGTGTTCACACGCCTAGGGAGATTAGAGTATCGGTCGA”, for which the binding signal is 1.21 log2 normalized intensity.

For the sequence “TCTTCTCAGTGTTTTGGGTCCTACAGAACCGCCTAGGGAGATTAGAGTATCGGTCGA”, the binding signal came to 0.643 log2 normalized intensity.

In the case of “GGATCCTTGGAGGACCTTGGGTTCATTTTAGCCTAGGGAGATTAGAGTATCGGTCGA”, the binding signal is 2.86 log2 normalized intensity.

Consider “ACAGGGAAAGTATGGGTCAGCCCTGCCATCGCCTAGGGAGATTAGAGTATCGGTCGA”, for which the binding signal is -0.943 log2 normalized intensity.

Consider “GGGCGTGTGTTAGACTTTGGACCTGGCCTGGCCTAGGGAGATTAGAGTATCGGTCGA”, for which the binding signal turned out to be 7.98 log2 normalized intensity.

For the sequence “TTGAAAGTTTGGTGGACTTTGGCCGTGAAGGCCTAGGGAGATTAGAGTATCGGTCGA”, the binding signal was 7.64 log2 normalized intensity.

With “AGATGGTCAAAGGTTGATGGTATGTTTCAGGCCTAGGGAGATTAGAGTATCGGTCGA”, the binding signal was found to be 3.86 log2 normalized intensity.

On to “TTTTCAATCTTATTTTTACTATGTGGCATTGCCTAGGGAGATTAGAGTATCGGTCGA”, for which the binding signal turned out to be 1.35 log2 normalized intensity.

Consider “CTATTTCTGACCTTTGCACCAGAGATAATAGCCTAGGGAGATTAGAGTATCGGTCGA”, for which the binding signal turned out to be 6.97 log2 normalized intensity.

Consider “TCTAAGGCAAAACACCCCTTTCACTTCTTCGCCTAGGGAGATTAGAGTATCGGTCGA”, for which the binding signal came out at 0.915 log2 normalized intensity.

For the sequence “GAATCAATGCCTGATTCCAAAGTCCACTTTGCCTAGGGAGATTAGAGTATCGGTCGA”, the binding signal was 7.71 log2 normalized intensity.

As for “TGGGCCCACAGATGATCAAAGGTCAGTCTTGCCTAGGGAGATTAGAGTATCGGTCGA”, the binding signal was determined as 7.25 log2 normalized intensity.

Take “TGACCTTGCAGTGGCAAGGCAAAAGAGACAGCCTAGGGAGATTAGAGTATCGGTCGA”: the binding signal stood at 0.892 log2 normalized intensity.

In the case of “CCCCTCAGTTTTTCTCTTTTGACCTTTGGAGCCTAGGGAGATTAGAGTATCGGTCGA”, the binding signal came to 9.54 log2 normalized intensity.

As to “TAACGGTGAGGGAGGAGACTTTGACCTCTGGCCTAGGGAGATTAGAGTATCGGTCGA”, the binding signal worked out at 7.45 log2 normalized intensity.

Take “ACCAACCTGTCCAAAGGTCATCTGTCACTCGCCTAGGGAGATTAGAGTATCGGTCGA”: the binding signal was determined as 6.36 log2 normalized intensity.

Consider “TTGATTTAACATTTGTGATCTGGCACAAATGCCTAGGGAGATTAGAGTATCGGTCGA”, for which the binding signal was found to be 0.366 log2 normalized intensity.

As for “TGTCCTGTGATTAAGGTCAATGGGAAACTAGCCTAGGGAGATTAGAGTATCGGTCGA”, the binding signal worked out at 1.05 log2 normalized intensity.

In the case of “AGTAACCTGACCCCCAGTGGAATGTGCCCTGCCTAGGGAGATTAGAGTATCGGTCGA”, the binding signal came to 4.61 log2 normalized intensity.

In the case of “TCAGATAGCTTTAGCCGGACTTTGTCCTTTGCCTAGGGAGATTAGAGTATCGGTCGA”, the binding signal was 8.54 log2 normalized intensity.

“TCTGCTTGCCATTAATGAAAACTGCACTTCGCCTAGGGAGATTAGAGTATCGGTCGA”: the binding signal is 2.38 log2 normalized intensity.

For the sequence “GCTAAAAGTTGAATTCTTGACTTTGGACTTGCCTAGGGAGATTAGAGTATCGGTCGA”, the binding signal was 6.55 log2 normalized intensity.

As for “CCTCCAGGCCCCAGCCACGCCCTCTAACCCGCCTAGGGAGATTAGAGTATCGGTCGA”, the binding signal turned out to be 3.33 log2 normalized intensity.

Regarding “TGATAAGATTTATCTCTCCAAGGTACTGTGGCCTAGGGAGATTAGAGTATCGGTCGA”, the binding signal was found to be 0.189 log2 normalized intensity.

For the sequence “AGAATCATCTTTGAGCTGGATGACCTTTGTGCCTAGGGAGATTAGAGTATCGGTCGA”, the binding signal is 8.24 log2 normalized intensity.

On to “GGCTCCCTGGGGTTAAAATGTTTACTGAAGGCCTAGGGAGATTAGAGTATCGGTCGA”, for which the binding signal stood at 0.937 log2 normalized intensity.

For “GGGGCCCCATCGACCTTTGCTCCCGACTCTGCCTAGGGAGATTAGAGTATCGGTCGA”, the binding signal was 8.88 log2 normalized intensity.

Consider “ACTTTGCCTTTTGGCTAAAGTCCAAATTCCGCCTAGGGAGATTAGAGTATCGGTCGA”, for which the binding signal stood at 6.01 log2 normalized intensity.

“GGACTTGGTAAAGTCAATAATCTAGAAACCGCCTAGGGAGATTAGAGTATCGGTCGA”: the binding signal came to 0.338 log2 normalized intensity.

As to “AGCTTGCTCTCACCAGCTTCTTCTCTTTGAGCCTAGGGAGATTAGAGTATCGGTCGA”, the binding signal was -0.143 log2 normalized intensity.

For “CCTTGGATCTCCTGCACCTGAACTTTGCTCGCCTAGGGAGATTAGAGTATCGGTCGA”, the binding signal is 6.94 log2 normalized intensity.

Turning to “ACCTCTCTGATGCCATGATAAGCAGTGTGGGCCTAGGGAGATTAGAGTATCGGTCGA”, the binding signal turned out to be 0.716 log2 normalized intensity.

Turning to “GATTGGACTTTGGCCTGTGAATCCACATTCGCCTAGGGAGATTAGAGTATCGGTCGA”, the binding signal worked out at 6.47 log2 normalized intensity.

Turning to “AAAGGGACTCATCTCCAAACGAGACTTTGGGCCTAGGGAGATTAGAGTATCGGTCGA”, the binding signal came to 2.23 log2 normalized intensity.

As for “AGTGTGTAAGTATGCTCACTGACCTCTGCCGCCTAGGGAGATTAGAGTATCGGTCGA”, the binding signal is 3.94 log2 normalized intensity.

For “AACGGTTCAAAGGACAGACTTTGGACCTGGGCCTAGGGAGATTAGAGTATCGGTCGA”, the binding signal came to 7.98 log2 normalized intensity.

Regarding “AGGAGGCACTGATAAGCGTATTTCAACCTTGCCTAGGGAGATTAGAGTATCGGTCGA”, the binding signal amounted to 0.651 log2 normalized intensity.

Turning to “GTCTAGCGCAAATGATCAAAGGTTGGTTTTGCCTAGGGAGATTAGAGTATCGGTCGA”, the binding signal came out at 4.43 log2 normalized intensity.

As to “AAAAAATGGGCAAAGGACAATAATGAATAAGCCTAGGGAGATTAGAGTATCGGTCGA”, the binding signal amounted to -0.651 log2 normalized intensity.

With “CCTCCTGTGGTAATAAGTTGGTGGACGCTGGCCTAGGGAGATTAGAGTATCGGTCGA”, the binding signal was 1.13 log2 normalized intensity.

As for “AGATTCTGCAAACCTATTAATATATTCATAGCCTAGGGAGATTAGAGTATCGGTCGA”, the binding signal was found to be -0.929 log2 normalized intensity.

On to “TAACTTACAGTGCACTTTGACCGCTCATTTGCCTAGGGAGATTAGAGTATCGGTCGA”, for which the binding signal is 6.77 log2 normalized intensity.
